# Many of the other results were omitted from the sample, so the strongest signals are more common in it than they were.
# Experiments:
# Experiment in all cases: glycan array binding signal (z-score within array); higher = stronger binding
# Man(b1-4)GlcNAc = settings: glycan notation: IUPAC condensed, linker removed
# Outline: (§1)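 Arrays were curated from the Consortium for Functional Glycomics database, 3228 in total, and kept only where the protein sequence was available. Binding is expressed as a within-array Z-score. This score was averaged across arrays of the same protein sequence at different concentrations or buffers and across linkers, and negative values can be read as non-binding.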
# [1] = tested on: Neu5Ac(a2-3)Gal(b1-3)GlcNAc(b1-3)GalNAc; settings: glycan notation: IUPAC condensed, linker removed
# Outline: as §1
# [2] = tested on: Neu5Ac(a2-3)Gal(b1-3)GlcNAc(b1-2)Man(a1-3)[GlcNAc(b1-4)][Neu5Ac(a2-3)Gal(b1-3)GlcNAc(b1-2)Man(a1-6)]Man(b1-4)GlcNAc(b1-4)GlcNAc; settings: glycan notation: IUPAC condensed, linker removed
# Outline: as §1
# [3] = tested on: Neu5Ac(a2-3)Gal(b1-3)GalNAc(b1-4)[Neu5Ac(a2-3)]Gal(b1-4)Glc; settings: glycan notation: IUPAC condensed, linker removed
# Outline: as §1
# [4] = tested on: Neu5Ac(a2-3)Gal(b1-3)GalNAc(b1-4)[Neu5Ac(a2-8)Neu5Ac(a2-3)]Gal(b1-4)Glc; settings: glycan notation: IUPAC condensed, linker removed
# Outline: as §1
# [5] = tested on: Neu5Ac(a2-3)Gal(b1-3)GlcNAc(b1-3)Gal(b1-4)GlcNAc; settings: glycan notation: IUPAC condensed, linker removed
# Outline: as §1
# [6] = tested on: Neu5Ac(a2-3)Gal(b1-3)[Neu5Ac(a2-6)]GalNAc; settings: glycan notation: IUPAC condensed, linker removed
# Outline: as §1
# [7] = tested on: Neu5Ac(a2-3)Gal(b1-3)GalNAc6S; settings: glycan notation: IUPAC condensed, linker removed
# Outline: as §1
# [8] = tested on: Neu5Ac(a2-3)Gal(b1-3)GalNAc(b1-3)Gal(a1-4)Gal(b1-4)Glc; settings: glycan notation: IUPAC condensed, linker removed
# Outline: as §1
# [9] = tested on: Neu5Ac(a2-3)Gal(b1-3)GlcNAc; settings: glycan notation: IUPAC condensed, linker removed
# Outline: as §1
# Man(a1-6)Man = settings: glycan notation: IUPAC condensed, linker removed
# Outline: as §1
# [10] = tested on: Neu5Ac(a2-3)Gal(b1-3)GalNAc(b1-3)Gal(b1-4)GlcNAc; settings: glycan notation: IUPAC condensed, linker removed
# Outline: as §1
# [11] = tested on: Neu5Ac(a2-3)Gal(b1-3)[Fuc(a1-4)]GlcNAc; settings: glycan notation: IUPAC condensed, linker removed
# Outline: as §1
# [12] = tested on: Neu5Ac(a2-3)Gal(b1-3)GlcNAc6S; settings: glycan notation: IUPAC condensed, linker removed
# Outline: as §1
# [13] = tested on: Neu5Ac(a2-3)Gal(b1-3)GalNAc; settings: glycan notation: IUPAC condensed, linker removed
# Outline: as §1
# [14] = tested on: Neu5Ac(a2-3)Gal(b1-3)GlcNAc(b1-2)Man(a1-3)[Neu5Ac(a2-3)Gal(b1-3)GlcNAc(b1-2)Man(a1-6)]Man(b1-4)GlcNAc(b1-4)GlcNAc; settings: glycan notation: IUPAC condensed, linker removed; mutation: R125K
# Outline: as §1
# [15] = tested on: Neu5Ac(a2-3)Gal(b1-3)GlcNAc(b1-2)Man; settings: glycan notation: IUPAC condensed, linker removed
# Outline: as §1
# [16] = tested on: Neu5Ac(a2-3)Gal(b1-3)GlcNAc(b1-6)GalNAc; settings: glycan notation: IUPAC condensed, linker removed; mutation: R125K
# Outline: as §1
# [17] = tested on: Neu5Ac(a2-3)Gal(b1-3)[GlcNAc(b1-6)]GalNAc; settings: glycan notation: IUPAC condensed, linker removed; mutation: R125K
# Outline: as §1
# [18] = tested on: Neu5Ac(a2-3)Gal(b1-3)[Neu5Ac(a2-3)Gal(b1-4)]GlcNAc; settings: glycan notation: IUPAC condensed, linker removed
# Outline: as §1
# Sequence of Aggrecan (Rattus norvegicus), NP_071526 (chain, as listed by the source): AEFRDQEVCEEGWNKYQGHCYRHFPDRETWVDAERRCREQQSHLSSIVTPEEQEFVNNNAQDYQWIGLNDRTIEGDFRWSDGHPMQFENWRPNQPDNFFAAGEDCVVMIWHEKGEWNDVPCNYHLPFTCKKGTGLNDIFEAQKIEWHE
# Sequence of Avaren (Actinomycete K97) (chain, as listed by the source): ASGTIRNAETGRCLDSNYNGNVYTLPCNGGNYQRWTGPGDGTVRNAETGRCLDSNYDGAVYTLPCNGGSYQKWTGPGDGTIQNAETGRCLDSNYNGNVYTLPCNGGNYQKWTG
# Sequence of wLAT-1A (Homo sapiens), Q01650 (Q01650 whole entry): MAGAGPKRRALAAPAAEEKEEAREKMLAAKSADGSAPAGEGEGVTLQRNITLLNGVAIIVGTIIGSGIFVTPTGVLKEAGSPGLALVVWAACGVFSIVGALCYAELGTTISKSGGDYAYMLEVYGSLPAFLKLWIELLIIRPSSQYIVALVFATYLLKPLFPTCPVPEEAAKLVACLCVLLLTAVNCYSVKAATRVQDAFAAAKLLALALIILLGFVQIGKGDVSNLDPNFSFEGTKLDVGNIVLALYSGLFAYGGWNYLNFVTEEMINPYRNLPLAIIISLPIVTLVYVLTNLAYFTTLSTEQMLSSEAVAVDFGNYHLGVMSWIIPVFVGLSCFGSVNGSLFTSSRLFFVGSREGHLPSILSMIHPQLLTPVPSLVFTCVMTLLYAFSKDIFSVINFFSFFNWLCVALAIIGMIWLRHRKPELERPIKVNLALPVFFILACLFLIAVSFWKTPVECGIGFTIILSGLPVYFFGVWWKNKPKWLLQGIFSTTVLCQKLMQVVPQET
# Sequence of PILRa (Mus musculus), Q2YSF3 (Q2YSF3 entry or part of it): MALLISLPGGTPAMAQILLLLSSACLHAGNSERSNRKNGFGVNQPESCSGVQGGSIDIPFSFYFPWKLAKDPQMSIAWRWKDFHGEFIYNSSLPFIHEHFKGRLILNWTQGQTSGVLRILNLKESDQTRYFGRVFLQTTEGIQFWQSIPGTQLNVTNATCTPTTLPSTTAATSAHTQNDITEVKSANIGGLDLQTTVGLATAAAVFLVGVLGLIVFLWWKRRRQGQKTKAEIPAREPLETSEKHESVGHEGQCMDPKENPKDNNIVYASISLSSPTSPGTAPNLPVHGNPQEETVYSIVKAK
# Sequence of C3b (Homo sapiens), P01024 (P01024 23-667): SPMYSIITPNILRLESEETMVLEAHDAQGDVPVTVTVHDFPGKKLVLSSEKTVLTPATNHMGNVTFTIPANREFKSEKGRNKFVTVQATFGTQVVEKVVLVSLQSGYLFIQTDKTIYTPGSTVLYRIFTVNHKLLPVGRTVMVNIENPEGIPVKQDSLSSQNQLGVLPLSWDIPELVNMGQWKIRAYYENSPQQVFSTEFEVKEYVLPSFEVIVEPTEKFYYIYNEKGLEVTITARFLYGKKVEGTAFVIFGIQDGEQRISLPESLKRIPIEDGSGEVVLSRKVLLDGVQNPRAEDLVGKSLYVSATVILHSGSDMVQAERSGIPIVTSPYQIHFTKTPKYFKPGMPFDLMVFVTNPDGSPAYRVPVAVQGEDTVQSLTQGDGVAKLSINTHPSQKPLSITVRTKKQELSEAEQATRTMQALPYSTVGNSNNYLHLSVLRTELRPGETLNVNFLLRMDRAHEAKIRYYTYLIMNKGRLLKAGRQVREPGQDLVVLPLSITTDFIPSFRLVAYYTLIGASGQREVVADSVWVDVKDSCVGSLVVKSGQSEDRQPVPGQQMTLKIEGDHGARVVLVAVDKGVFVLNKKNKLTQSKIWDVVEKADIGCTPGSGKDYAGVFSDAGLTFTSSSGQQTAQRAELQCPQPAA
# Sequence of Neurocan (Homo sapiens), O14594 (O14594 other isoform, or with tags, fused parts or gaps): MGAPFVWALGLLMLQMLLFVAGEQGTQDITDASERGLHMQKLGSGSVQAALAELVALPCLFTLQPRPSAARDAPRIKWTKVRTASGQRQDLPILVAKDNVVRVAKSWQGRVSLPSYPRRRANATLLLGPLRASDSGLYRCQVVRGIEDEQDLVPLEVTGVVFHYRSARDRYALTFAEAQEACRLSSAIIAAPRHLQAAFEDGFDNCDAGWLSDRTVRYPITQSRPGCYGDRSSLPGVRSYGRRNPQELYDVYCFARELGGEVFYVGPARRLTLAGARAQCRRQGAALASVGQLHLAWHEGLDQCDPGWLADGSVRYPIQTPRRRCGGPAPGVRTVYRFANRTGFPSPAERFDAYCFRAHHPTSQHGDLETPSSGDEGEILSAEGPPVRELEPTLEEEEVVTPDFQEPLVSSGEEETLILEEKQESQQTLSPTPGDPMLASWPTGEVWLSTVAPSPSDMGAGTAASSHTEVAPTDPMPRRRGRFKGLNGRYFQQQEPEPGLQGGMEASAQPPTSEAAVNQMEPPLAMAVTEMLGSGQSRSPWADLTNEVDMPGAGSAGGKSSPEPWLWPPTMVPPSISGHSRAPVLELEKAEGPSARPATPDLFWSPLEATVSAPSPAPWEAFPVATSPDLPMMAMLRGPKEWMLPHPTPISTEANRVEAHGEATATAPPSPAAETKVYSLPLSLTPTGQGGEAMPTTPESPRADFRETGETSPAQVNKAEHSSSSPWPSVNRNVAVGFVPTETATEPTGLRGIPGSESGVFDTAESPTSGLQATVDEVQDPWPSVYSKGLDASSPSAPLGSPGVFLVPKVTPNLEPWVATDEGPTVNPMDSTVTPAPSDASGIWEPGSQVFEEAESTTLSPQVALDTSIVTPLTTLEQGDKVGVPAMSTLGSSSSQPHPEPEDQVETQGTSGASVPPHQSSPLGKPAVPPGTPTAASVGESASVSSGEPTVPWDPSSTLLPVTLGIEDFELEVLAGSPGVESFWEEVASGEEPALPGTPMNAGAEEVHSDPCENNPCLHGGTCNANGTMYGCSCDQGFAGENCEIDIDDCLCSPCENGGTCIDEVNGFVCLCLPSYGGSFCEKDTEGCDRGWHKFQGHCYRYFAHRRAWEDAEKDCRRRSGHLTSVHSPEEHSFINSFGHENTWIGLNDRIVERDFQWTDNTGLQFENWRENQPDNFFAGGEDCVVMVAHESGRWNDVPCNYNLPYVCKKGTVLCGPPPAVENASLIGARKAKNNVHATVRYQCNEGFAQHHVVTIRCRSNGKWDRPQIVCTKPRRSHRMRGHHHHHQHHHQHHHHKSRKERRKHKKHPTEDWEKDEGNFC
# Sequence of PILRb (Mus musculus), Q2YSF2 (Q2YSF2 entry or part of it): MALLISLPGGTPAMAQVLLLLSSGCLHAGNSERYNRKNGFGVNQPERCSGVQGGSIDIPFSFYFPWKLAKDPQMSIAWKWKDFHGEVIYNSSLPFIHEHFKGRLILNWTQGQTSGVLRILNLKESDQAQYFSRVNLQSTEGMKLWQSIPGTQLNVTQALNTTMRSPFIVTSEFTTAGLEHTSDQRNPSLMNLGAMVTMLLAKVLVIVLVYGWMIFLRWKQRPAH
# Sequence of SRLC (Mus musculus), Q8VIF6 (Q8VIF6 other isoform, or with tags, fused parts or gaps): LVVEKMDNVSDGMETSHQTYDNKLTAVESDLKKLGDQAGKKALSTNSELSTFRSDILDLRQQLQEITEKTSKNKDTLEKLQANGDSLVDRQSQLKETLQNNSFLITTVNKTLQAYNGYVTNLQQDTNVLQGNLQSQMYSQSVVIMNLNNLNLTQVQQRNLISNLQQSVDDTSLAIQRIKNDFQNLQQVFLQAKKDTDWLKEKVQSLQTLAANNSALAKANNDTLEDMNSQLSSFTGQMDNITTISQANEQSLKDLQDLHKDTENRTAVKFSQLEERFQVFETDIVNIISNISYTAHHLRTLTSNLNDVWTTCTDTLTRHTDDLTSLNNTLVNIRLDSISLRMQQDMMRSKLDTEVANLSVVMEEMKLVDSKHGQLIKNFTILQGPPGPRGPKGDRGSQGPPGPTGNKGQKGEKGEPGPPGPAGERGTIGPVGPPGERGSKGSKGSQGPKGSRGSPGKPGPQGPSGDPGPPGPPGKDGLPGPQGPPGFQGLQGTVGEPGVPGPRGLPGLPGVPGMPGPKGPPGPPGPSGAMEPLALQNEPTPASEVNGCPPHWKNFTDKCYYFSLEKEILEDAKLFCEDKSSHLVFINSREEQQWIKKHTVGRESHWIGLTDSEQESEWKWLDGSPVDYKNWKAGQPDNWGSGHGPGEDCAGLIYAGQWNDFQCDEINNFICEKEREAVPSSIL
# Sequence of 6RG (Lolium perenne) (chain, as listed by the source): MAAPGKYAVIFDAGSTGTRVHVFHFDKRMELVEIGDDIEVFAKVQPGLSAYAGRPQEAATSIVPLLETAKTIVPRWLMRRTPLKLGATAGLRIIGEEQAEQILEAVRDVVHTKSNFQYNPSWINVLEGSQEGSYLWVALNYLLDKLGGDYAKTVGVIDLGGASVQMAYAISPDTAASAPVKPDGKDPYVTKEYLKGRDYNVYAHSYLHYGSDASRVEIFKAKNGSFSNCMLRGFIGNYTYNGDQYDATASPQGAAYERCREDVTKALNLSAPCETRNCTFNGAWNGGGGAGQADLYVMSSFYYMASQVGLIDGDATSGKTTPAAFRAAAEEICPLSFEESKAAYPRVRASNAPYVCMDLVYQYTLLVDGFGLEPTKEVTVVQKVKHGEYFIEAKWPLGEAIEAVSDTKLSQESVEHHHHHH
substance,measurement,setting,value
"PILRb (Mus musculus), Q2YSF2",glycan array binding signal (z-score),Man(b1-4)GlcNAc,-0.166
same,glycan array binding signal (z-score),[1],-0.463
MpAFP RI GFP (Marinomonas primoryensis),glycan array binding signal (z-score),[2],-0.323
Avaren (Actinomycete K97),glycan array binding signal (z-score),[3],-0.124
same,glycan array binding signal (z-score),[4],-0.128
same,glycan array binding signal (z-score),[5],-0.128
same,glycan array binding signal (z-score),[6],-0.174
"SRLC (Mus musculus), Q8VIF6",glycan array binding signal (z-score),[6],-0.214
6RG (Lolium perenne),glycan array binding signal (z-score),[7],-0.326
"Neurocan (Homo sapiens), O14594",glycan array binding signal (z-score),[8],0.009
same,glycan array binding signal (z-score),[9],2.76
"wLAT-1A (Homo sapiens), Q01650",glycan array binding signal (z-score),Man(a1-6)Man,0.732
same,glycan array binding signal (z-score),Man(b1-4)GlcNAc,0.584
same,glycan array binding signal (z-score),[9],-0.345
"Aggrecan (Rattus norvegicus), NP_071526",glycan array binding signal (z-score),Man(b1-4)GlcNAc,-0.071
same,glycan array binding signal (z-score),[10],-0.071
same,glycan array binding signal (z-score),[11],-0.038
"PILRa (Mus musculus), Q2YSF3",glycan array binding signal (z-score),[12],-0.412
same,glycan array binding signal (z-score),[6],3.58
"Siglec-8 (Homo sapiens), Q9NYZ4",glycan array binding signal (z-score),[13]; mutation: R125K,4.65
same,glycan array binding signal (z-score),[14],1.23
same,glycan array binding signal (z-score),[15],1.28
same,glycan array binding signal (z-score),[16],0.063
same,glycan array binding signal (z-score),[9]; mutation: R125K,-0.024
same,glycan array binding signal (z-score),[17],-0.157
"C3b (Homo sapiens), P01024",glycan array binding signal (z-score),[13],-0.754
same,glycan array binding signal (z-score),[18],-0.041

# Reference: the supplement of paper PMC8728848
